In PubChem BioAssay one finds cell count and fold fluorescence data, which are given here for 25 molecules.

Active and inactive are the calls of the source. No rule for the calls is given here. Square brackets hold non-standard residues; d marks the D form. Peptide text beside a SMILES is read from it. * marks the point of attachment. Phe(ol) = N[C@H](CO)Cc1ccccc1; Nle = CCCC[C@H](N)C(=O)O; Boc = CC(C)(C)OC(=O)*; Aib = CC(C)(N)C(=O)O

One test is described as follows: viability loss with induced miR-34 in A549 – imaging, A549 dox-inducible miR-34, nuclei and caspase counts, primary screen (AID 1347080). As to conditions: A549 miR-34 inducible, Hoechst nuclei count, 48 h; measured here: total cells without miR-34 induction.
In turn, `Clc1ccc2ncnc(NCc3ccc4c(c3)OCO4)c2c1` showed a cell count of 3760.

Take `COC(=O)CNC(=O)C(=O)OC`: the cell count came out at 6190. On the same count and under the same terms, the result for `CC(=O)NC(C)(C)C(=O)N1CCC[C@H]1C(=O)NC(C)(C)C(=O)N[C@@H](C)C(=O)NC(C)(C)C(=O)N[C@@H](C)C(=O)N[C@@H](CCC(N)=O)C(=O)NC(C)(C)C(=O)N[C@H](C(=O)NC(C)(C)C(=O)NCC(=O)N[C@@H](CC(C)C)C(=O)NC(C)(C)C(=O)N1CCC[C@H]1C(=O)N[C@H](C(=O)NC(C)(C)C(=O)NC(C)(C)C(=O)N[C@@H](CCC(=O)O)C(=O)N[C@@H](CCC(N)=O)C(=O)N[C@H](CO)Cc1ccccc1)C(C)C)C(C)C` (Ac-[Aib]P[Aib]A[Aib]AQ[Aib]V[Aib]GL[Aib]PV[Aib][Aib]EQ[Phe(ol)]) reads 1350; that for `CC(C)C[C@@H](/C=C/S(C)(=O)=O)NC(=O)[C@H](CC(C)C)NC(=O)[C@H](CC(C)C)NC(=O)OCc1ccccc1`, 666.

The next test can be described thus: chitosan synthesis blockers in C. neoformans – flow cytometry, Cibacron Brilliant Red staining (AID 1347148).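 Also: compound exposure lasted three days at 37 degrees C.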 Particulars: Cryptococcus neoformans chitosan, stronger effect = lower value; at 10 µM unless noted.
For `CCCCCCCC/C=C\CCCCCCCC(=O)OC[C@H](CO)OC(=O)CCCCCCC/C=C\CCCCCCCC`, the fold fluorescence is 4.1 (inactive). Still for that read-out and setting: the result for `NC(=NCc1ccc(Cl)cc1Cl)NC(=O)c1nc(Cl)c(N)nc1N` reads 10.2 [at 117.6 µM] (inactive).

On to `CN([C@@H](Cc1ccc(OS(=O)(=O)c2cccc3cnccc23)cc1)C(=O)N1CCN(c2ccccc2)CC1)S(=O)(=O)c1cccc2cnccc12`, for which the fold fluorescence was 3.04 [at 69.3 µM] (inactive). Still for that read-out and setting: with `CCCC[C@@H](C=O)NC(=O)[C@H](CC(C)C)NC(=O)[C@H](CC(C)C)NC(C)=O` (Ac-Leu-Leu-[Nle]-aldehyde) the figure was 4.19 [at 130.4 µM] (inactive). On the same count and under the same terms, with `CCC(C)[C@H](NS(=O)(=O)c1cccc2ccccc12)C(=O)N[C@H](C=O)Cc1c[nH]c2ccccc12` (stereo not given in full) the figure was 3.23 [at 101.7 µM] (inactive); with `CC(C)[C@@H]1NC(=O)[C@H](Cc2ccccc2)NC(=O)[C@@H](CC(=O)O)NC(=O)CNC(=O)[C@H](CCCN=C(N)N)NC1=O`, 6.81 [at 87 µM] (inactive); with `CSCC[C@H](NC(=O)[C@H](Cc1ccccc1)NC[C@@H](NC[C@@H](N)CS)C(C)C)C(=O)O`, 4.75 [at 106.2 µM] (inactive). Take `CCCCCCCCCC(=O)OC[C@H](CO)OC(=O)CCCCCCCCC`: the fold fluorescence was 7.36 (inactive). `CCC(C)[C@@H](CO[C@@H](Cc1ccccc1)C(=O)N[C@@H](CCS(C)(=O)=O)C(=O)OC(C)C)NC[C@@H](N)CS` (stereo not given in full): the fold fluorescence is 3.05 [at 89.3 µM] (inactive). Consider `CCCCC[C@@H](O)/C=C/[C@H]1[C@H](C/C=C\CCCC(=O)O)C(=O)C[C@@H]1O`, for which the fold fluorescence was 3.88 (inactive). Regarding `CCCCC[C@@H](O)/C=C/[C@H]1[C@H](C/C=C\CCCC(=O)O)[C@H](O)C[C@@H]1O`, the fold fluorescence was 3.65 (inactive). `CC1(C)Oc2ccc(C#N)cc2[C@@H](OC2=CC(=O)CC2)[C@@H]1O`: the fold fluorescence was 3.79 [at 167 µM] (inactive). Same read-out and setting: with `CC[C@H]1[C@@H]2C=C[C@@H]3[C@H]4C/C=C\C(=O)NCCC[C@@H]5NC(=O)C(=C5O)C(=O)CC[C@@H]4C[C@@H]3[C@H]2C[C@H]1C` the figure was 7.3 [at 104 µM] (inactive); with `CCCCC/C=C\C\C=C/C=C/C=C/[C@@H](SC[C@H](N)C(=O)NCC(=O)O)[C@@H](O)CCCC(=O)O`, 3.83 [at 1 µM] (inactive); with `CCCC[C@@H](C)/C=C(C)/C=C(\C)C(=O)NC1=C[C@@](O)(/C=C/C=C/C=C/C(=O)NC2=C(O)CCC2=O)[C@@H]2O[C@@H]2C1=O`, 7.73 [at 90.8 µM] (inactive). As to `C=C[C@@]1(C)CC(=O)[C@]2(O)[C@@]3(C)[C@H](O)CCC(C)(C)[C@@H]3[C@H](O)[C@H](OC(C)=O)[C@@]2(C)O1`, the fold fluorescence is 6.21 [at 121.8 µM] (inactive). As for `CCCCCCCCCCCCCCCCOC[C@H](CO)OC(C)=O`, the fold fluorescence was 4.43 (inactive). Still for that read-out and setting: the result for `CC(C)[C@H](NC(=O)CNC(=O)OC(C)(C)C)C(=O)N[C@H](C=O)C(C)C` (Boc-Gly-Val-Val-aldehyde) reads 10.2 [at 139.9 µM] (inactive); that for `c1ccc(CN(CCN(Cc2ccccn2)Cc2ccccn2)Cc2ccccn2)nc1`, 9.33 [at 117.8 µM] (inactive); that for `C=CC1CN2CCC1C[C@@H]2[C@H](O)c1ccnc2ccc(OC)cc12` (stereo not given in full), 5.27 [at 154.1 µM] (inactive).

For the molecule `CCCCCCCCCCCCCCCCCCc1ccc(C(=O)/C=C/C(=O)O)cc1`, the fold fluorescence is 13.3 [at 116.6 µM] (inactive).
